# Experimental data as given in ChEMBL document CHEMBL2218924, “A broad activity screen in support of a chemogenomic map for kinase signalling research and drug discovery” (Biochem J, 2013).
# Target: Calcium/calmodulin-dependent protein kinase type 1 (Homo sapiens) (UniProt Q14012)
# Conditions: at 1 µM
# Chain of Calcium/calmodulin-dependent protein kinase type 1 (Homo sapiens) (Q14012 whole entry, looked up): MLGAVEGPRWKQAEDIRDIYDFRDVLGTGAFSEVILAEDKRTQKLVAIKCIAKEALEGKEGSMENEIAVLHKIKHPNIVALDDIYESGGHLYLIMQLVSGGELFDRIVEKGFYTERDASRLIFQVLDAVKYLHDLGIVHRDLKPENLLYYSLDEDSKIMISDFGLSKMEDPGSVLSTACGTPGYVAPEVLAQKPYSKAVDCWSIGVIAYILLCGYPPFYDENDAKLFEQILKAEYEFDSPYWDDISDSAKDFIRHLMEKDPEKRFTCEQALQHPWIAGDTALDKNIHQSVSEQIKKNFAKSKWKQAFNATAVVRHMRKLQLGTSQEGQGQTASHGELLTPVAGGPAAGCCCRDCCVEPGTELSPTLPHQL
row,SMILES,residual activity [%]
1,NC(=O)Nc1sc(-c2ccc(F)cc2)cc1C(N)=O,74
2,COc1cc2nccc(Oc3ccc(NC(=O)Nc4cc(C)on4)c(Cl)c3)c2cc1OC,105
3,O=c1cc(N2CCOCC2)oc2c1ccc1ccccc12,104
4,Nc1ncnc2[nH]nc(Nc3ccc(F)cc3)c12,91
5,CC(C)(C)n1nc(Cc2cccc3ccccc23)c2c(N)ncnc21,105
6,O=C(NC(NC(=S)Nc1ccc(F)c([N+](=O)[O-])c1)C(Cl)(Cl)Cl)C(c1ccccc1)c1ccccc1 (stereo not given),99
7,COc1ccc(-c2cnc3c(-c4ccsc4)cnn3c2)cc1,88
8,CCN(CC)CCNC(=O)c1c(C)[nH]c(/C=C2\C(=O)Nc3ccc(Cl)cc32)c1C,51
9,NCCNc1ncc(C(N)=O)c(Nc2cccc(C(F)(F)F)c2)n1,20
10,CC(C)c1nn(-c2c(Cl)cccc2Cl)c2nc(Cc3ccc(OCCO)cc3)[nH]c(=O)c12,90
11,CC(C)(C)c1nc2c3ccc(F)cc3c3c(=O)[nH]ccc3c2[nH]1,60
12,O=C1NC(=O)C(c2cn(CCCO)c3ncccc23)=C1c1cnccn1,93
13,O=C1NC(=O)c2c1c1c3ccccc3[nH]c1n1cncc21,61
14,O=C(O)/C=C/c1cc(Br)c(Br)c(Br)c1Br,102
15,CCCCc1c(-c2ccc(OC)cc2)[nH]c2nccnc12,109
16,O=C(CCCc1ccc(-c2ccccc2F)cc1)Nc1ccc(O)cc1,92
17,Cn1sc(=O)n(Cc2ccccc2)c1=O,75
18,Nc1ncnc2c1cnn2-c1ccccc1,99
19,O=C1Nc2ccc(Cl)cc2/C1=C/c1cc(Cl)c(O)c(Cl)c1,96
20,c1ccc(-c2cnc(Nc3ccc(OCCN4CCCC4)cc3)s2)cc1,101
21,Nc1ncnc2c1c(-c1ccc(Oc3ccccc3)cc1)cn2C1CCCC1,95
22,O=C(c1ccccc1)c1ccc(N2CCOCC2)cc1O,95
23,O=C1Cc2c([nH]c3ccc(Br)cc23)-c2ccccc2N1,94
24,Cn1c2ccccc2c2c3c(c4c5ccccc5n(CCC#N)c4c21)CNC3=O,80
25,CC(C)N(CCC(=O)c1ccc2ccccc2c1)Cc1ccccc1,100
26,COc1ccc2c(c1)c(C1=C(c3c[nH]c4ccccc34)C(=O)NC1=O)cn2CCCN(C)C,96
27,O=C1NC(=O)C(c2cn(CCCn3ccnc3)c3ccccc23)=C1Nc1ccccc1,106
28,Nc1n[nH]c2nc3ccccc3nc12,87
29,O=c1cc(N2CCNCC2)oc2c(-c3ccccc3)cccc12,105
30,COc1cc2ncnc(Nc3cccc(Cl)c3)c2cc1OC,108

# Target: Calcium/calmodulin-dependent protein kinase type 1 (Homo sapiens) (UniProt Q14012)
# Conditions: at 10 µM
row,SMILES,residual activity [%]
1,NC(=O)Nc1sc(-c2ccc(F)cc2)cc1C(N)=O,18
2,COc1cc2nccc(Oc3ccc(NC(=O)Nc4cc(C)on4)c(Cl)c3)c2cc1OC,41
3,O=c1cc(N2CCOCC2)oc2c1ccc1ccccc12,72
4,Nc1ncnc2[nH]nc(Nc3ccc(F)cc3)c12,72
5,CC(C)(C)n1nc(Cc2cccc3ccccc23)c2c(N)ncnc21,88
6,O=C(NC(NC(=S)Nc1ccc(F)c([N+](=O)[O-])c1)C(Cl)(Cl)Cl)C(c1ccccc1)c1ccccc1 (stereo not given),91
7,COc1ccc(-c2cnc3c(-c4ccsc4)cnn3c2)cc1,80
8,CCN(CC)CCNC(=O)c1c(C)[nH]c(/C=C2\C(=O)Nc3ccc(Cl)cc32)c1C,-2
9,NCCNc1ncc(C(N)=O)c(Nc2cccc(C(F)(F)F)c2)n1,-5
10,CC(C)c1nn(-c2c(Cl)cccc2Cl)c2nc(Cc3ccc(OCCO)cc3)[nH]c(=O)c12,91
11,CC(C)(C)c1nc2c3ccc(F)cc3c3c(=O)[nH]ccc3c2[nH]1,9
12,O=C1NC(=O)C(c2cn(CCCO)c3ncccc23)=C1c1cnccn1,97
13,O=C1NC(=O)c2c1c1c3ccccc3[nH]c1n1cncc21,36
14,O=C(O)/C=C/c1cc(Br)c(Br)c(Br)c1Br,74
15,CCCCc1c(-c2ccc(OC)cc2)[nH]c2nccnc12,86
16,O=C(CCCc1ccc(-c2ccccc2F)cc1)Nc1ccc(O)cc1,73
17,Cn1sc(=O)n(Cc2ccccc2)c1=O,67
18,Nc1ncnc2c1cnn2-c1ccccc1,69
19,O=C1Nc2ccc(Cl)cc2/C1=C/c1cc(Cl)c(O)c(Cl)c1,63
20,c1ccc(-c2cnc(Nc3ccc(OCCN4CCCC4)cc3)s2)cc1,41
21,Nc1ncnc2c1c(-c1ccc(Oc3ccccc3)cc1)cn2C1CCCC1,29
22,O=C(c1ccccc1)c1ccc(N2CCOCC2)cc1O,98
23,O=C1Cc2c([nH]c3ccc(Br)cc23)-c2ccccc2N1,74
24,Cn1c2ccccc2c2c3c(c4c5ccccc5n(CCC#N)c4c21)CNC3=O,32
25,CC(C)N(CCC(=O)c1ccc2ccccc2c1)Cc1ccccc1,80
26,COc1ccc2c(c1)c(C1=C(c3c[nH]c4ccccc34)C(=O)NC1=O)cn2CCCN(C)C,45
27,O=C1NC(=O)C(c2cn(CCCn3ccnc3)c3ccccc23)=C1Nc1ccccc1,53
28,Nc1n[nH]c2nc3ccccc3nc12,68
29,O=c1cc(N2CCNCC2)oc2c(-c3ccccc3)cccc12,80
30,COc1cc2ncnc(Nc3cccc(Cl)c3)c2cc1OC,62
